Shown are actives, neighbours in structure and some others; about 3.5% of the full set was active somewhere.
MITF primary: MITF inhibitors, primary screen, biochemical, AlphaScreen, human | Microphthalmia-associated transcription factor (Homo sapiens), O75030 | AlphaScreen MITF homodimerization, bead proximity signal | inhibition, % at 2.6 µM | 650,000 compounds, 0.91% hits | AID 1259374, 2018; in the data active means inhibition above about 50%;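 further: 0% = vehicle wells with protein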
GPR151 activ: activators of human GPR151, primary screen, cell-based, PathHunter beta-arrestin, luminescence; PathHunter beta-arrestin GPR151 cells; activation, % at 11.2 µM; 650,000 compounds, 1% hits; in the data active means activation above about 4.9%;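 further: 0% = median of compound wells and 100% = cells with positive control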
Target sequence (Q8TDV0 whole entry, looked up): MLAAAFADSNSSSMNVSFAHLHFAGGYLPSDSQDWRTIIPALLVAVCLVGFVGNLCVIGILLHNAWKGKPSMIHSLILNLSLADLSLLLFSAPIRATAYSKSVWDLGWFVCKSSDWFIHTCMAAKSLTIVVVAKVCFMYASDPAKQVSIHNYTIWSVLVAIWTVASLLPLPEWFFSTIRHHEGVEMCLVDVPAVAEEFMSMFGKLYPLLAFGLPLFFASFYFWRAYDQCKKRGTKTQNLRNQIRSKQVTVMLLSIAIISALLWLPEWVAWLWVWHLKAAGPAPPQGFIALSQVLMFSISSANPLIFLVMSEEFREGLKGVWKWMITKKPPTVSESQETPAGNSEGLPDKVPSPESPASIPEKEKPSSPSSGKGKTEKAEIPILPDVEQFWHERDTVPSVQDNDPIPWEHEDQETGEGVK
TEAD-YAP block: TEAD-YAP interaction inhibition, primary screen, TEAD-YAP interaction inhibitor project, luminescence, HEK-TIYL cells; TEAD-Gal4/YAP UAS-luciferase luminescence; inhibition, % at 9.12 µM; 640,000 compounds, 1.4% hits; AID 1259422, 2018; in the data active means inhibition above about 32%;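 further: 0% = median of test compound wells and 100% = reference inhibitor wells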
FBW7 activator: FBW7 E3 ligase activators, primary screen, biochemical, AlphaScreen, human | F-box/WD repeat-containing protein 7 (Homo sapiens), Q969H0 | AlphaScreen FBW7–phospho-cyclin E peptide binding, activator screen | normalized activity (activation), % at 26.1 µM | 650,000 compounds, 0.13% hits; in the data active means normalized activity above about 1.9%;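 further: purified mutant Fbw7 with reduced substrate affinity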
The depositor's hits bear a star; . = not tested or not shown.

SMILES	MITF primary	GPR151 activ	TEAD-YAP block	FBW7 activator
Cc1c(C(=O)OC2CCCC2)[nH]c2c1C(=O)CC(c1ccco1)C2 (stereo not given)	5.5	3.5	55.1*	0.7
CC1CC(C)(C)Nc2ccc(OC(=O)c3ccccc3)cc21 (stereo not given)	-5.1	-0.1	43.9*	-0.1
Cn1c(-c2ccccc2)c(/C=C(\C#N)c2nn(CCO)c(N)c2C#N)c2ccccc21	-7.6	-0.4	50.2*	-0.1
Cc1ccc(-c2cnn3c(N4CCC(O)CC4)ccnc23)cc1C	2.2	0.0	-83.0	0.3
O=C(CSc1cccc2cccnc12)N/N=C/c1c(O)ccc2ccccc12	12.1	0.1	34.3*	-0.3
Cc1sc2ncnc(N/N=C/c3ccc([N+](=O)[O-])o3)c2c1C	8.4	0.4	34.6*	-1.2
COc1cc(/C=N/NC(=O)c2cc(C)[nH]n2)c(Br)c(Br)c1O	16.6	0.6	4.1	0.2
CC[n+]1c(/C=C2\Sc3oc4ccccc4c3N2C)ccc2cc(C)ccc21	13.9	-0.4	43.7*	0.4
O=C(Nc1ccc2oc(-c3ccccc3)nc2c1)c1cc([N+](=O)[O-])ccc1Br	20.1	0.2	36.0*	0.7
CCc1ccc(-c2cc3ccccn3c2)cc1	3.3	1.1	-2.9	0.2
CC(C)n1cnc2c(NCc3nc4ccccc4[nH]3)nc(Nc3nc4ccccc4n3C)nc21	4.5	-0.4	-0.1	0.0
Nc1cc(=O)[nH]c(SCc2ccc(Cl)cc2Cl)n1	14.0	0.2	18.0	0.3
O=C(Nc1nnc(-c2ccc(Cl)cc2)o1)c1cccc(C(F)(F)F)c1	.	-0.5	.	.
CN1C(=O)/C(=C/c2cc(Cl)ccc2O)NC1=S	-6.9	1.8	62.2*	0.0
O=C(CCl)N(Cc1cccs1)C1CCS(=O)(=O)C1 (stereo not given)	3.4	-1.4	59.6*	-0.1
Cc1ccc(C)c(OCC(=O)Nc2nccs2)c1	12.1	-2.0	-13.5	-0.2
O=C(N/N=C/c1c(O)ccc2ccccc12)c1ccc(F)cc1	14.3	-1.4	75.6*	-0.2
Cc1ccc2c(c1)-c1c(cnn1CC(=O)N1CCN(C3CCCCC3)CC1)CO2	6.6	-1.5	2.8	-0.1
Cc1nc2nc(-c3ccc(Cl)cc3Cl)nn2c(C)c1CCC(=O)O	1.8	0.1	80.2*	-0.2
Cc1nc2ccccc2c(=O)n1NC(=O)c1cc(-c2ccc(F)cc2)nc2ccccc12	-1.2	0.5	-28.4	0.0
O=C(N/N=C/c1ccc(O)cc1)c1cc(O)c(O)c(O)c1	59.3*	-0.3	8.4	-0.2
O=C1C2=C(C(c3ccccc3)=NCCN2)C(c2ccc(Cl)cc2Cl)N1c1ccccc1 (stereo not given)	-2.7	0.4	-5.8	-0.1
CC(=O)Nc1ccccc1-c1nc2cc3ccccc3cc2[nH]c1=O	-48.6	-0.4	0.6	-0.2
COc1ccccc1-c1ccnc(Nc2ccc(S(N)(=O)=O)cc2)n1	67.6*	1.0	34.4*	0.8
C=CCNC(=O)COc1ccc(S(=O)(=O)NC(C)c2ccccc2)cc1Cl (stereo not given)	-0.5	2.2	-0.5	0.2
SMILES	MITF primary	GPR151 activ	TEAD-YAP block	FBW7 activator
O=C(C1CCN(Cc2cc(Cl)ccc2O)CC1)N1CCN(Cc2ccccc2)CC1	59.1*	0.9	5.5	0.1
COc1ccc(CCNc2ncnc3[nH]ncc23)cc1	-2.2	2.4	24.7	0.1
O=C(CNc1ccc2ccccc2c1)N/N=C/c1ccc(O)cc1O	-3.9	1.9	39.9*	-0.3
O=C(CC(Nc1ccc(F)cc1)C(=O)O)c1ccccc1 (stereo not given)	-11.4	1.9	-5.0	0.1
O=C(NCCCn1cccn1)c1ccc(OC2CCN(CCc3ccccc3)CC2)cc1	10.8	-0.2	-0.9	0.3
Cc1ccc(NC(=O)CCC(=O)NNC(=O)c2ccccc2)c(C)c1	8.0	-0.6	-1.8	0.0
CN1C(/C=C/c2ccccc2Cl)=Nc2cccc3cccc1c23	53.2*	0.3	-46.6	-0.1
CCN(Cc1ccccc1)S(=O)(=O)c1cc(C(=O)Nc2cccc(Cl)c2)ccc1F	6.6	0.9	58.3*	0.5
CC(C)N1CCc2c(sc(NC(=O)c3ccc(S(=O)(=O)N4CCOCC4)cc3)c2-c2nc3ccccc3s2)C1	6.1	-1.7	-8.6	0.3
O=C(/C=C\Nc1cccc(F)c1)c1ccc2c(c1)OCO2	-0.3	-3.5	55.1*	0.0
O=C1C[C@@H](c2ccccc2)Oc2cc(O)cc(O)c21	-13.2	-2.7	-20.7	0.2
CC(C)CC(NC(N)=O)C(=O)OCC(=O)N(Cc1ccccc1)Cc1ccccc1 (stereo not given)	8.9	-0.2	-4.6	0.0
c1cn2cc(Cc3nnc4n3CCCCC4)nc2s1	4.8	-0.6	-2.5	-0.6
CC(=O)Nc1ccnn1C1CCN(Cc2cnc(-c3ccccc3)s2)CC1	-1.0	-4.8	67.1*	-0.1
O=C(CNC(=O)c1ccccc1F)NCCc1ccccc1F	16.5	-0.7	-31.6	0.8
Nc1ccc2oc(-c3cc(Cl)ccc3Br)nc2c1	-4.3	1.5	48.0*	0.0
CCCOc1ccc(N2C(=O)CC(NCc3ccc(C(=O)O)cc3)C2=O)cc1 (stereo not given)	8.0	2.7	0.2	0.0
O=C(c1cnc2c(c1)c(=O)nc1ccccn12)c1ccccc1O	6.2	-0.8	-0.1	-0.1
O=C1/C(=C/c2cccnc2)SC(=S)N1Cc1cccnc1	24.6	3.6	32.9*	0.1
CCN(CC(=O)Nc1ccc(OC)cc1)CC(=O)NC(C)(C)C	9.1	-1.1	-2.1	0.0
CCCC(=O)Nc1ccccc1-c1nc2cc3ccccc3cc2[nH]c1=O	-0.6	0.6	55.0*	-0.1
O=C(Nc1nc2ccccc2[nH]1)c1cccc(I)c1	-10.0	-0.4	-43.2	-0.1
Cc1cc(O)c(C=O)c2c1C(=O)Oc1c(C)c(O)c3c(c1O2)C(O)OC3=O (stereo not given)	25.3	0.4	-5.8	-0.2
COCCN=c1scc(-c2ccco2)n1/N=C/c1ccc(O)c(O)c1O	41.1	0.3	-9.2	-0.5
COc1ccc(-c2cc3ccccc3oc2=O)cc1N	3.9	-1.4	33.4*	0.0
SMILES	MITF primary	GPR151 activ	TEAD-YAP block	FBW7 activator
CS(=O)(=O)N(CC(=O)Nc1ccccc1Br)c1cccc(F)c1	19.7	-0.6	4.5	0.9
Cc1ccc(C(NC(=O)C(C)C)c2ccc3cccnc3c2O)cc1 (stereo not given)	20.8	0.2	85.6*	-0.5
Cc1cccc(NC(c2cccc(F)c2)c2ccc3cccnc3c2O)n1 (stereo not given)	5.1	-1.3	40.3*	-0.2
C[C@@H]1CC[C@H]2[C@@H](C)C(O)O[C@@H]3OC4(C)CC[C@@H]1[C@]32OO4 (stereo not given in full)	25.1	0.1	88.3*	-0.1
COc1cccc(C2C(C#N)=C(N)Oc3cc4ccccc4cc32)c1 (stereo not given)	11.1	1.4	42.5*	-0.1
COCC(=O)N(CC1CCCO1)c1nnc(C)s1 (stereo not given)	5.3	-4.3	33.9*	0.1
O=C(Cn1nnc(-c2ccc(S(=O)(=O)N3CCCC3)cc2)n1)NCc1ccco1	3.5	1.0	41.9*	-0.1

Bioassay records (PubChem)
